Screening results: PubChem BioAssay, several laboratories
PostGolgi yeast: growth inhibition of a yeast mutant, post-Golgi transport screen. AID 739. inhibition, % at 10 µM. actives 0.9% (n = 98,000). post-Golgi transport phenotypic cell assay;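 note: yeast cells grown in 1536-well plates; yeast grown about 18 h at 30C before absorbance read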
CYP2C9 act: CYP2C9 (human) activation | P11712 | recombinant CYP2C9, luciferin-H conversion, luminescence; active compounds read high; factor 1 = untreated enzyme, 0 = blocked | activation factor at 5 µM | actives 1.4% (n = 96,000) | AID 1024;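 active = activation factor of 2 or more for CYP2C9 at a 5 µM dose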;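 note: 0 = sulfaphenazole-blocked wells and 1 = vehicle-only wells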
CYP2C19 activ: increases human CYP2C19 enzyme activity; recombinant CYP2C19, luciferin-H EGE luminescence; active compounds read high; 0 = fully inhibited enzyme, 1 = untreated enzyme; activation factor at 5 µM; P33261; AID 1025; 96,000 tested, under 10 active;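 active = activation factor of at least 2 at 5 µM in the primary screen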;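 note: 0 = wells with 2.5 mM tranylcypromine and 1 = vehicle-only wells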
Target sequence (P33261 whole entry, looked up): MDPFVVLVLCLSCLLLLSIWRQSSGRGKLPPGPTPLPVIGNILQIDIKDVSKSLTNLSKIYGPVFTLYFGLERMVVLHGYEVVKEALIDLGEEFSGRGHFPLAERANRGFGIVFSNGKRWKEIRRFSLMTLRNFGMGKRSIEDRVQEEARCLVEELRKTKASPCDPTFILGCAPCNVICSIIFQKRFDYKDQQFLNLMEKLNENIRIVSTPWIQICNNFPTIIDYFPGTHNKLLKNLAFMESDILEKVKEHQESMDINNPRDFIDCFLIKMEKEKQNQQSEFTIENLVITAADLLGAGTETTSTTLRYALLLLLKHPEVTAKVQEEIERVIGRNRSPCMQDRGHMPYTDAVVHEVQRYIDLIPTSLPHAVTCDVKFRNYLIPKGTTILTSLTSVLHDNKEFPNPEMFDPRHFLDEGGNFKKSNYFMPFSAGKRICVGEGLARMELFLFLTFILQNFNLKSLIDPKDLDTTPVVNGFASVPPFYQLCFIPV
CYP2C9 inh: blocks human cytochrome P450 2C9. actives 20% (n = 96,000). P11712. inhibition, % at 5 µM. CYP2C9 Supersomes, luciferin-H conversion, luminescence;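 active = blocking of liver enzyme CYP2C9 beyond about 50% at 5 µM, limit read from the data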
CYP2C19 inh: inhibitors of human CYP2C19. AID 778. inhibition, % at 5 µM. actives 21% (n = 96,000). P33261. CYP2C19 Supersomes, luciferin-H EGE luminescence, 30 min;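 active = CYP2C19 inhibition above a set limit at 5 µM in the primary screen, cut at about 50% in these data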;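 note: plate controls were negative control wells for no effect and 2.5 mM tranylcypromine positive control for full effect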
PostGolgi ctrl: inhibits growth of the yeast control strain | AID 738 | efflux-deficient yeast background strain, growth absorbance A615, 16 h | actives 5% (n = 98,000) | inhibition, % at 10 µM
Starred values were filed as active, the others as inactive; . = not tested or not shown. Hits are enriched below; roughly 32% of the tested compounds scored in any of these assays. Cut-off read from the data, not from the text of the source, unless noted: active = inhibition above about 30%; inactive = the rest.

SMILES	PostGolgi yeast	CYP2C9 act	CYP2C19 activ	CYP2C9 inh	CYP2C19 inh	PostGolgi ctrl
Cc1ccc(-c2nnn(CC(=O)N(c3cccc(F)c3)C(C(=O)NC3CCCC3)c3ccco3)n2)o1 (centres undefined)	1	0.9	0.9	6	14	4
O=c1[nH]c(=O)n(CCc2ccc(F)cc2)c(O)c1C=NCc1ccc2c(c1)OCO2	-4	1.1	1	-10	-2	4
CCN1C(=O)S/C(=C\c2ccc(N3CCOCC3)cc2C)C1=O	8	1	1	-2	1	35*
Cc1ccccc1Nc1nc(N)nc(COC(=O)c2cccn2C)n1	-12	0.9	0.7	12	29	12
COc1ccc2nc(NC(=O)c3cc(S(=O)(=O)N4CCOCC4)ccc3C)sc2c1	-14	0.9	0.9	12	7	9
CCN(CC)C(=O)C1CCN(S(=O)(=O)c2ccc(C3CNC(=O)C3)cc2)CC1 (centres undefined)	0	0.8	1	18	3	17
Cc1nc2ncnn2c(Nc2ccc3c(c2)OCO3)c1Cc1ccccc1	-1	0.7	0.3	29	72*	16
CCCCOC(=O)Nc1cccc(Cl)c1C	11	0.7	0.4	30	56*	8
O=C(CSc1nnnn1-c1cccc2c1CCCC2)NC1CCCC1	3	3*	0.9	-200	10	7
COc1ccc(/C=N/NC(=O)CSCC(=O)Nc2ccccc2)cc1OC	-5	0.9	1.1	6	-13	-7
O=C(Nc1nc(C2C3CC4CC(C3)CC2C4)cs1)c1cc2cc([N+](=O)[O-])ccc2oc1=O (centres undefined)	2	1.1	1	-8	-4	9
CCN(CC)S(=O)(=O)c1cccc(C(=O)Nc2nc3cc4c(cc3s2)OCCO4)c1	.	0.3	0.6	67*	38	.
CC(C)(c1ccccc1)c1ccc(OCCn2cnc3ccccc3c2=O)cc1	5	0.9	0.8	13	22	25
COc1ccccc1C(=O)NCC1CCN(c2ccc(S(=O)(=O)N3CCOCC3)cc2)CC1	-5	0.6	0.4	36	58*	5
COC(=O)c1cc(NC(=O)Cc2ccc(OC)cc2)cc(C(=O)OC)c1	2	0.2	0.6	84*	38	8
CCOc1ccc(N2C(=O)c3cccnc3C2Nc2ccc(OC)cc2)cc1 (centres undefined)	2	0.8	0.7	18	27	12
CC1=NOC(=O)/C1=C/c1ccc(-c2ccc(Cl)cc2)o1	0	0.3	0.2	68*	76*	0
COc1ccc(CNC(=O)C2CCCN2S(=O)(=O)c2ccc(C)cc2)cc1 (centres undefined)	1	0.9	0.2	14	80*	9
Cc1cc(NC(=O)CSc2nnc3c4c(C)c(C)sc4ncn23)no1	-3	0.4	0.6	56*	36	-5
COc1ccc(S(=O)(=O)Nc2ccc(CC#N)cc2)cc1	-27	0.2	0	85*	100*	-4
O=C(COc1ccc(S(=O)(=O)N2CCCC2)cc1Cl)NC1CC1	3	1	1	5	1	8
O=C1CC(SCCO)C(=O)N1c1ccc(Oc2ccccc2)cc1 (centres undefined)	-5	1	0.8	4	24	-8
CCOC(=O)COc1c(OC)cc(Cl)cc1C1Nc2ccccc2C(=O)N1c1ccccc1 (centres undefined)	-6	0	0	98*	95*	17
CCOC(=O)c1cnc(SCC(=O)Nc2ccc(N3CCOCC3)c(Cl)c2)nc1N	-17	0.2	0.9	81*	12	23
CC(=O)c1cccc(NC(=O)CCOc2ccccc2)c1	3	1.8	0.8	-83	22	20
SMILES	PostGolgi yeast	CYP2C9 act	CYP2C19 activ	CYP2C9 inh	CYP2C19 inh	PostGolgi ctrl
COC(=O)c1[nH]c2cc(OC)ccc2c1NC(=O)CCN1CCN(c2ccccc2)CC1	2	0.3	1.1	67*	-12	8
O=C(c1cccnc1)N1CCN(Cc2ccccc2Br)CC1	6	1.1	0.2	-5	80*	3
O=C(CSc1nnc2sc3ccccc3n12)NCc1ccco1	-3	2.9*	0.8	-186	22	4
O=C1CCN2C=Nc3cccc4ccc1c2c34	5	0.9	0.9	13	6	-2
COc1ccc(CCNS(=O)(=O)c2ccc3c(c2)OCCO3)cc1	-4	0.8	0.2	24	76*	3
O=C(COc1ccccc1)NCCSCc1ccco1	-2	0.4	0.1	63*	85*	-7
O=C(CSc1nnc(Cc2cccs2)n1-c1ccccc1)Nc1ccc2c(c1)OCCO2	-1	0.1	0.2	89*	85*	24
CC(NC(=O)c1ccco1)C(c1cccs1)N1CCN(c2ccc(F)cc2)CC1 (centres undefined)	.	0.7	0.7	32	28	.
CCOC(=O)c1c(NC(=O)c2c(C)noc2C)sc2c1CCCCC2	9	1.1	1.2	-6	-16	6
COc1ccccc1NC(=O)CC1C(=O)Nc2c1c(=O)n(C)c(=O)n2C (centres undefined)	-1	0.4	0.9	58*	10	0
COc1ccccc1NC(=O)Cn1cncc1-c1ccc([N+](=O)[O-])cc1	6	1	1.1	-3	-6	2
Brc1c(CSc2nnc(-c3ccco3)o2)nc2ccccn12	0	2.2*	0.2	-122	78*	-8
Cc1nnc2sc(-c3cccc4ccccc34)nn12	1	1	0.9	-1	6	6
CC(NC(=O)CSc1nnc(CC(=O)Nc2ccc(Cl)c(Cl)c2)n1C)c1ccccc1 (centres undefined)	-5	0.7	0.6	35	36	9
CCOc1ccc(NS(=O)(=O)c2ccc(NC(=O)C3CCCO3)cc2)cc1 (centres undefined)	-3	0.5	0.7	47	33	-10
Cc1onc(-c2c(F)cccc2Cl)c1C(=O)NC1CCSC1=O (centres undefined)	-2	0.4	0.2	65*	82*	-2
O=C(COC(=O)C1(c2ccccc2)CC1)N1CCN(c2ccc(F)cc2)CC1	-3	1.1	0.2	-6	77*	-1
Cc1ccc2[nH]c3c(=O)n(CCCN4CCN(C)CC4)cnc3c2c1	3	1	1	1	2	-8
COc1ccccc1CNC(=O)c1ccc(NS(C)(=O)=O)cc1	-2	2*	1.2	-96	-16	2
Nc1nc(CN2CCN(c3ccc(F)cc3)CC2)nc(N2CCCc3ccccc32)n1	2	0.5	0.4	53*	60*	11
CC(C)(C)NC(=O)COC(=O)Cc1ccc(Cl)cc1	1	1.1	0.7	-9	30	-5
COc1ccc(OCC(=O)NC(=S)Nc2ccc(N3CCOCC3)c(Cl)c2)cc1	-9	0.7	1	32	-2	9
CS(=O)(=O)N1CCN(C(=O)CCC2CCCC2)CC1	2	1.1	0.8	-6	19	-5
CSc1c[n+]2c(n1C)CCC2	-9	1	1.1	-5	-7	1
Cn1c(Cc2cccs2)nnc1SCC(=O)N1CCc2ccccc21	26	1	0.9	2	9	1
